According to the supplement of paper PMC4022240:
± gives the standard deviation.

Key:
Experiment in all cases: peptide microarray binding signal (635 nm), min-max normalized on array (fraction of array maximum); higher = stronger binding
Conditions in all cases: peptide region: H3 20-32
[1] = target: T1, HaloTag-ATRX ADD domain (163-292)
T1 chain: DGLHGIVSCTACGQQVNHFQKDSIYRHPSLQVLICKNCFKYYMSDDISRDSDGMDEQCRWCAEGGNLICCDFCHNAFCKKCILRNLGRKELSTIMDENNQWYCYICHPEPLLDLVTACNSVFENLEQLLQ
Outline: (§1)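 Triplicate spots of histone 13-mer peptide–cellulose conjugates with a Cy3 tracer were printed on nitrocellulose and probed for 1 h at 4°C with biotin-labelled HaloTag reader fusions (10 nM to 1 μM) plus streptavidin-Alexa Fluor 647 or rabbit histone antibodies (1:10,000 to 1:2,000) plus anti-rabbit Alexa 647. An Axon GenePix 4000B read the 635 nm channel. Binding signal is the spot-triplicate mean intensity after min-max scaling within each library.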

[2] = target: HaloTag-ING2 PHD (mouse Ing2 200-280)
Outline: as §1

[3] = target: anti-H3K4me3 antibody ab8580
Outline: as §1

[4] = target: anti-H3K9me3 antibody ab8898
Outline: as §1

[5] = peptide modifications: H3K23me3 H3K27me1, binder concentration: 1:2,000 dilution
[6] = peptide modifications: H3K23me3 H3K27me1, binder concentration: 1:10,000 dilution
[7] = peptide modifications: H3K23me2 H3K27me2, binder concentration: 1:2,000 dilution
[8] = peptide modifications: H3K23me2 H3K27me2, binder concentration: 1:10,000 dilution
[9] = peptide modifications: H3K27me3 H3S28ph, binder concentration: 1:2,000 dilution
[10] = peptide modifications: H3K27me3 H3S28ph, binder concentration: 1:10,000 dilution
[11] = peptide modifications: H3K27me1 H3S28ph, binder concentration: 1:2,000 dilution
[12] = peptide modifications: H3K27me1 H3S28ph, binder concentration: 1:10,000 dilution
[13] = peptide modifications: H3K27me2 H3S28ph, binder concentration: 1:2,000 dilution
[14] = peptide modifications: H3K27me2 H3S28ph, binder concentration: 1:10,000 dilution

## LATKAARKSAPAT [H3 20-32 L A T Kme3 A A R Kme S A P A T]
[1]; peptide modifications: H3K23me3 H3K27me1, binder concentration: 50 nM
  peptide microarray binding signal: 0.00426 ± 0.00018
[1]; peptide modifications: H3K23me3 H3K27me1, binder concentration: 500 nM
  peptide microarray binding signal: 0.00776 ± 0.00023
[2]; peptide modifications: H3K23me3 H3K27me1, binder concentration: 10 nM
  peptide microarray binding signal: 0.0209 ± 0.0012
[2]; peptide modifications: H3K23me3 H3K27me1, binder concentration: 100 nM
  peptide microarray binding signal: 0.0322 ± 0.00049
[3]; [5]
  peptide microarray binding signal: 0.0821 ± 0.0052
[3]; [6]
  peptide microarray binding signal: 0.0667 ± 0.0068
[4]; [5]
  peptide microarray binding signal: 0.0232 ± 0.0031
[4]; [6]
  peptide microarray binding signal: 0.0156 ± 0.0017

## LATKAARKSAPAT [H3 20-32 L A T Kme2 A A R Kme2 S A P A T]
[1]; peptide modifications: H3K23me2 H3K27me2, binder concentration: 50 nM
  peptide microarray binding signal: 0.00511 ± 6.7e-05
[1]; peptide modifications: H3K23me2 H3K27me2, binder concentration: 500 nM
  peptide microarray binding signal: 0.00781 ± 0.00026
[2]; peptide modifications: H3K23me2 H3K27me2, binder concentration: 10 nM
  peptide microarray binding signal: 0.0143 ± 0.0011
[2]; peptide modifications: H3K23me2 H3K27me2, binder concentration: 100 nM
  peptide microarray binding signal: 0.0265 ± 0.003
[3]; [7]
  peptide microarray binding signal: 0.001114 ± 9.2e-06
[3]; [8]
  peptide microarray binding signal: 0.000799 ± 8.3e-06
[4]; [7]
  peptide microarray binding signal: 0.000861 ± 5.4e-05
[4]; [8]
  peptide microarray binding signal: 0.000692 ± 1.9e-05

## LATKAARKSAPAT [H3 20-32 L A T K A A R Kme3 Sph A P A T]
[1]; peptide modifications: H3K27me3 H3S28ph, binder concentration: 50 nM
  peptide microarray binding signal: 0.00618 ± 0.00025
[1]; peptide modifications: H3K27me3 H3S28ph, binder concentration: 500 nM
  peptide microarray binding signal: 0.0125 ± 0.00027
[2]; peptide modifications: H3K27me3 H3S28ph, binder concentration: 10 nM
  peptide microarray binding signal: 0.0171 ± 0.0012
[2]; peptide modifications: H3K27me3 H3S28ph, binder concentration: 100 nM
  peptide microarray binding signal: 0.037 ± 0.0095
[3]; [9]
  peptide microarray binding signal: 0.0312 ± 0.0057
[3]; [10]
  peptide microarray binding signal: 0.0191 ± 0.0066
[4]; [9]
  peptide microarray binding signal: 0.104 ± 0.021
[4]; [10]
  peptide microarray binding signal: 0.0474 ± 0.0052

## LATKAARKSAPAT [H3 20-32 L A T K A A R Kme Sph A P A T]
[1]; peptide modifications: H3K27me1 H3S28ph, binder concentration: 50 nM
  peptide microarray binding signal: 0.00502 ± 0.00011
[1]; peptide modifications: H3K27me1 H3S28ph, binder concentration: 500 nM
  peptide microarray binding signal: 0.00762 ± 0.00035
[2]; peptide modifications: H3K27me1 H3S28ph, binder concentration: 10 nM
  peptide microarray binding signal: 0.0135 ± 0.00073
[2]; peptide modifications: H3K27me1 H3S28ph, binder concentration: 100 nM
  peptide microarray binding signal: 0.0189 ± 0.00035
[3]; [11]
  peptide microarray binding signal: 0.00485 ± 0.0004
[3]; [12]
  peptide microarray binding signal: 0.00519 ± 0.00023
[4]; [11]
  peptide microarray binding signal: 0.00263 ± 0.00013
[4]; [12]
  peptide microarray binding signal: 0.00277 ± 0.00013

## LATKAARKSAPAT [H3 20-32 L A T K A A R Kme2 Sph A P A T]
[1]; peptide modifications: H3K27me2 H3S28ph, binder concentration: 50 nM
  peptide microarray binding signal: 0.00527 ± 0.00024
[1]; peptide modifications: H3K27me2 H3S28ph, binder concentration: 500 nM
  peptide microarray binding signal: 0.0144 ± 0.00043
[2]; peptide modifications: H3K27me2 H3S28ph, binder concentration: 10 nM
  peptide microarray binding signal: 0.0156 ± 0.00093
[2]; peptide modifications: H3K27me2 H3S28ph, binder concentration: 100 nM
  peptide microarray binding signal: 0.0272 ± 0.0025
[3]; [13]
  peptide microarray binding signal: 0.00985 ± 0.00073
[3]; [14]
  peptide microarray binding signal: 0.00508 ± 0.00053
[4]; [13]
  peptide microarray binding signal: 0.00619 ± 0.0012
[4]; [14]
  peptide microarray binding signal: 0.0129 ± 0.0067
